Source: PubChem
Compounds with a hit are over-represented: about 1.1% of the library has one in this group of screens.
STK33 inh: inhibitors of human STK33 kinase; Q9BYT3; ADP-Glo luminescence, MBP substrate; inhibition, % at 12.5 µM; hit rate 0.44% among 27,000; AID 2322; in the data active = inhibition above about 20%; inconclusive = no clear call, values can overlap the other calls
ID4 SMM: ID4 (human) binding; P47928; small molecule microarray, Flag-ID4 binding, fluorescence F/B; calls only; hit rate 1.2% among 31,000; AID 624137; call rule not given here;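 note: a binder raises fluorescence above local background on the spot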
Target sequence (P47928 whole entry, looked up): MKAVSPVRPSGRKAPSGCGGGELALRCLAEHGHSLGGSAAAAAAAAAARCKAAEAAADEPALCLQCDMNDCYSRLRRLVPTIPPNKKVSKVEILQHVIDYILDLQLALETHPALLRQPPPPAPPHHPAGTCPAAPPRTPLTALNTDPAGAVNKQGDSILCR
Numbers stand for hits; 0 = inactive; ? = inconclusive; - = no result given; + = active, no number.

SMILES	STK33 inh	ID4 SMM
CCn1c(SCC(=O)Nc2ccc(C(N)=O)cc2)nnc1-c1ccc(F)cc1	0	+
CC(=O)Nc1ccc(NC(=O)COc2ccccc2C(=O)Nc2cccc(C)c2C)cc1	0	+
O=C(COc1ccc(Br)cc1)Nc1cccc(-c2nc3ncccc3o2)c1	0	0
NC(=O)c1c(NC(=O)Cn2c(=O)oc3ccccc32)sc2c1CCCC2	0	0
C[C@H](CO)N1C[C@H](C)[C@H](CN(C)S(=O)(=O)c2ccccc2)Oc2ccc(NC(=O)Nc3cccc4ccccc34)cc2C1=O	0	-
CCOc1ccc(NC(=O)C2CC=CCC2C(=O)O)cc1 (configuration not stated)	0	0
O=C(CSc1nnc(-c2ccc([N+](=O)[O-])cc2)n1-c1ccccc1)Nc1ccc(F)cc1	0	0
CC/C=C\C/C=C\C/C=C\CCCCCCCC(=O)O	0	+
C[C@@H]1CN([C@@H](C)CO)C(=O)Cc2cc(NC(=O)C3CC3)ccc2O[C@H]1CN(C)C(=O)Nc1ccc(F)cc1	-	0
Cc1noc(C)c1S(=O)(=O)Nc1ccc2c(c1)CC(=O)N([C@H](C)CO)C[C@@H](C)[C@H](CN(C)C(=O)Nc1cccc3ccccc13)O2	0	-
Cn1c(SCC(=O)Nc2ccc(F)cc2)nnc1-c1ccc([N+](=O)[O-])cc1	27	0
C/C=C/c1ccc2c(c1)O[C@@H](CN(C)C(=O)c1cccc(F)c1)[C@@H](C)CN([C@H](C)CO)S2(=O)=O	-	0
O=C(CN1C(=O)c2ccccc2C1=O)Oc1ccc(C(=O)Nc2ccccc2)cc1	0	0
C[C@@H]1CN([C@H](C)CO)C(=O)c2cc(-c3ccncc3)cnc2O[C@H]1CN(C)C(=O)NC1CCCC1	-	+
Cc1cc(OCC(=O)Nc2cccc3ncccc23)ccc1Cl	0	0
C[C@H](CO)N1C[C@H](C)[C@@H](CN(C)C(=O)Nc2ccc3c(c2)OCO3)Oc2ccc(NC(=O)Cc3ccccc3)cc2CC1=O	-	+
C[C@@H]1O[C@@H](O[C@H]2[C@@H]3C=CO[C@@H](O[C@@H]4O[C@H](CO)[C@@H](O)[C@H](O)[C@H]4O)[C@@H]3[C@@]3(CO)O[C@@H]23)[C@H](O)[C@H](OC(=O)/C=C/c2ccc(O)cc2)[C@H]1O	0	-
CN1CCN(C(=O)C2=C[C@@H](c3ccc4c(c3)OCO4)C[C@@H](OCCCCO)O2)CC1	-	+
O=C1O[C@@H](c2ccccc2)[C@@H](c2ccccc2)N2[C@@H](c3ccccc3OCCO)[C@]3(C(=O)Nc4ccc(C#CCCO)cc43)[C@@H](C(=O)N3CCN(c4ncccn4)CC3)[C@H]12	0	0
COc1cccc(-c2cnc3c(c2)C(=O)N([C@@H](C)CO)C[C@@H](C)[C@@H](CN(C)Cc2cccnc2)O3)c1	-	0
C=CCNC(=O)[C@H]1[C@@H]2C(=O)O[C@@H](c3ccccc3)[C@@H](c3ccccc3)N2[C@@H](c2ccccc2OCCO)[C@]12C(=O)Nc1ccc(C#CC3=CCCCC3)cc12	0	0
C=CCNC(=O)[C@@H]1[C@H]2C(=O)O[C@H](c3ccccc3)[C@H](c3ccccc3)N2[C@H](c2ccc(OCCO)cc2)[C@@]12C(=O)Nc1ccc(C#Cc3ccc(OC)cc3)cc12	0	0
Cc1noc(C)c1S(=O)(=O)N(C)C[C@@H]1OCCCC[C@@H](C)Oc2ccc(NC(=O)Cc3ccccc3)cc2C(=O)N([C@H](C)CO)C[C@@H]1C	0	-
Cc1cc(I)cnc1NC(=S)NC(=O)c1ccco1	0	0
Cc1cccc(C(=O)NCc2n[nH]c(=S)n2-c2ccccc2)c1	0	+
SMILES	STK33 inh	ID4 SMM
COc1ccc(C#Cc2ccc3c(c2)[C@]2(C(=O)N3)[C@H](C(=O)N3CCN(c4ncccn4)CC3)[C@H]3C(=O)O[C@H](c4ccccc4)[C@H](c4ccccc4)N3[C@@H]2c2ccccc2OCCO)cc1	0	-
COc1ccc2oc3ccccc3c(=O)c2c1	60.7	-
C[C@H](CO)N1C[C@H](C)[C@@H](CN(C)Cc2ccccc2C(=O)O)Oc2cc(-c3ccc(C(=O)N(C)C)cc3)ccc2S1(=O)=O	-	0
O=Cc1c2[nH]c3ccccc3c2cc2[nH]c3ccccc3c12	0	0
CN(C)CCCCNC(=O)[C@@H]1C[C@@H]2C(=O)N[C@@H](CCCCN(C)C)C(=O)N2[C@@H]1c1ccc(O)cc1	0	-
O=C(O)c1cc(NC(=O)C2CC=CCC2C(=O)O)ccc1Cl (configuration not stated)	0	+
COc1cc(NC(=O)COc2ccc(Br)cc2)ccc1NC(=O)c1ccco1	0	0
COc1ccc(CN(C)C[C@H]2Oc3ccc(NC(=O)Cc4cn(C)c5ccccc45)cc3CC(=O)N([C@@H](C)CO)C[C@H]2C)cc1	-	0
O=C(N[C@@H](Cc1ccccc1)Cn1cc(CN2C(=O)COC[C@H]2c2ccccc2)nn1)c1ccccc1	-	0
CCC(=O)N[C@H]1C=C[C@@H](CC(=O)NCc2ccccc2OC)O[C@@H]1CO	-	0
COc1ccccc1C(=O)Oc1c(CN2CCOCC2)cc(Cl)c2cccnc12	0	0
CC(=O)Nc1ccc(-n2c(CCC(=O)O)ccc2-c2ccc(C)cc2)cc1	0	+
COc1ccc(C#Cc2ccc3c(c2)[C@]2(C(=O)N3)[C@H](C(=O)N3CCCCCCC3)[C@H]3C(=O)O[C@H](c4ccccc4)[C@H](c4ccccc4)N3[C@@H]2c2ccccc2OCCO)cc1	30	-
COc1ccc(S(=O)(=O)n2cc(-c3ccc(C)cc3)c(N)n2)c(OC)c1	0	0
C[C@H]1CN([C@@H](C)CO)S(=O)(=O)c2ccc(C3=CCCCC3)cc2O[C@@H]1CN(C)S(=O)(=O)c1cn(C)cn1	-	0
OCCSc1nnc(-c2ccccc2O)n1-c1ccccc1	0	0
CC(NS(=O)(=O)c1ccccc1)C(=O)Nc1cc(Cl)ccc1Oc1ccccc1 (configuration not stated)	0	0
C[C@@H]1CCCCO[C@@H](CN(C)S(=O)(=O)c2ccc(F)cc2)[C@@H](C)CN([C@H](C)CO)C(=O)c2cc(NC(=O)Nc3ccccc3)ccc2O1	0	0
COc1cc2c(c(OC)c1OC)CCc1cc(O)c(O)cc1-2	21	-
C[C@@H]1CN([C@H](C)CO)C(=O)c2cc(C3=CCCCC3)cnc2O[C@H]1CN(C)C(=O)Cc1ccccc1	-	0
Cc1cccc(NC(=O)c2ccccc2OCC(=O)Nc2cccc([N+](=O)[O-])c2)c1C	0	0
O=C1NCc2c1c1c3ccccc3[nH]c1c1[nH]c3ccccc3c21	64	-
COC(=O)N(C)C[C@@H]1OCc2ccccc2-c2ccccc2C(=O)N([C@@H](C)CO)C[C@@H]1C	-	0
COc1ccc(NC(=O)c2ccc(OC(C)C(=O)Nc3ccccc3C(F)(F)F)cc2)cc1Cl (configuration not stated)	0	0
O=c1cc(-c2ccccc2)oc2cccc(O)c12	0	0
SMILES	STK33 inh	ID4 SMM
COC(=O)c1c2oc(c1C(=O)OC)C(=O)N(C)Cc1cn(nn1)C[C@@H](C)NC(=O)N[C@H](CO)CC2	-	0
CN(C)CCCCCCNC(=O)[C@@H]1C[C@@H]2C(=O)N3CCC[C@H]3C(=O)N2[C@@H]1c1ccc(O)cc1	0	+
Cc1ccc(C(=O)Nc2cccc(OC(=O)c3cc(S(=O)(=O)N4CCCCC4)ccc3Cl)c2)cc1	0	+
COc1cc(OC)cc(-c2nnc(SCc3cccc(C(=O)O)c3)o2)c1	0	0
CC(C)NC(=O)Nc1ccc2c(c1)C(=O)N([C@H](C)CO)C[C@H](C)[C@@H](CN(C)C(=O)c1ccccc1)OCCCC[C@@H](C)O2	0	-
CCOc1ccc(Oc2nc(N3CCOCC3)nc(N3CCOCC3)n2)nn1	0	0
COC(=O)CCCCCCC(=O)Nc1ccc(NC(=O)CCCC[P+](c2ccccc2)(c2ccccc2)c2ccccc2)cc1	-	+
COC(=O)c1c2oc(c1C(=O)OC)C(=O)N(C)Cc1cn(nn1)C[C@H](Cc1ccccc1)NC(=O)N[C@H](CO)CC2	-	+
Clc1ccc(-c2nnc(SCC3CC3)o2)cc1	0	-
C[C@@H]1CCCCO[C@H](CN(C)C(=O)c2ccncc2)[C@@H](C)CN([C@H](C)CO)C(=O)c2cc(NC(=O)NC3CCCCC3)ccc2O1	0	-
COC(=O)c1c2oc(c1C(=O)OC)C(=O)N[C@H](Cc1ccccc1)Cn1cc(nn1)CNC(=O)[C@H](Cc1ccccc1)NC(=O)N[C@@H](CO)CC2	-	+
COCC(=O)Nc1ccc2c(c1)[C@@H]1C[C@H](CC(=O)NCc3cccnc3)O[C@@H](CO)[C@@H]1O2	-	0
C[C@H](CO)N1C[C@H](C)[C@H](CN(C)Cc2ccncc2)Oc2ncc(-c3ccccc3)cc2C1=O	0	0
O=C(O)c1cccc(CSc2nnc(-c3ccco3)o2)c1	0	+
COc1cc(C(=O)Nc2cccc(-c3nc4ncccc4o3)c2)cc(OC)c1OC	30.4	0
O=C1O[C@H](c2ccccc2)[C@H](c2ccccc2)N2[C@H]1[C@@H](C(=O)N1CCCCCCC1)[C@]1(C(=O)Nc3ccc(C#CCCO)cc31)[C@H]2c1ccccc1OCCO	22	0
CNC[C@@H]1Oc2c(NC(=O)c3nc4ccccc4s3)cccc2C(=O)N([C@H](C)CO)C[C@@H]1C	-	0
